Records with an inconclusive call do not appear. Calls of active or inactive are those of the source. Calls come from the whole dose curve; as a rule, active = well fitted cell-killing curve with a large enough effect; inconclusive = small, poorly fitted or top-dose-only effect; inactive = no such curve, though single readings can be large or run the other way.
Test: qHTS of pediatric cancer cell lines to identify multiple opportunities for drug repurposing: Primary screen for Rh30 cells (AID 1347107); note: nearly all actives have a fitted effect of over 75% in size
Conditions: Rh30 rhabdomyosarcoma viability, CellTiter-Glo luminescence, 48 h; series mostly up to 46 µM; activity change, negative = cytotoxic: at the top concentration
How it was run: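 Viability after 48 h compound treatment at 37C, 500-1,000 cells/well, read as ATP luminescence with CellTiter-Glo. Primary screens used 11-point (MIPE, 0.78 nM-46 µM) or 8-point (NPC, 0.59 nM-46 µM) final concentrations; follow-up screens used 11-point dilutions.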
% is set by controls: 0 for no effect and ±100 for the full control effect.

Structure (SMILES) | activity change, negative = cytotoxic
CN(C[C@@H]1COCCO1)S(=O)(=O)Nc1ccc2ccc3ncc(-c4cnn(C)c4)cc3c(=O)c2c1 | 10.2% (inactive)
CC(C)[C@H](CO)Nc1nc(Nc2ccc(C(=O)O)c(Cl)c2)c2ncn(C(C)C)c2n1 | -5.06% (inactive)
C[C@]12CCC3c4ccc(O)cc4CCC3C1CCC2=O (stereo not given in full) | -2.27% (inactive)
CC=CC[C@@H](C)C(=O)[C@H]1C(=O)N[C@@H](C(C)C)C(=O)N(C)CC(=O)N(C)[C@@H](CC(C)C)C(=O)N[C@@H](C(C)C)C(=O)N(C)[C@@H](CC(C)C)C(=O)N[C@@H](C)C(=O)N[C@H](C)C(=O)N(C)[C@@H](CC(C)C)C(=O)N(C)[C@@H](CC(C)C)C(=O)N(C)[C@@H](C(C)C)C(=O)N1C | -1.6% (inactive)
O=C(N[C@@H](c1ccccc1)[C@@H]1CCCCN1)c1cccc(C(F)(F)F)c1Cl | 4.59% (inactive)

Reference: PubChem BioAssay (NCATS)
